Sampled rows, rich in hits. Any-hit rate of the full collection: about 3.8%.
CR mimetic SO – yeast age-related superoxide inhibition as caloric restriction mimetic; S. cerevisiae aged cells, superoxide DHE fluorescence; active compounds read low; superoxide response (% of plate mean), % at 10 µM; actives 0.18% (n = 330,000); AID 2690;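 active = superoxide response under a set limit, about three screen SD below normal, cut at about 65% in these data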;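 note: yeast aged for seven days with compound at 30 °C before DHE staining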
H9c2 protect – modulators protecting cardiomyocytes from myocardial damage | H9c2 cardiomyocytes, H2O2 injury protection, ATPLite, 2 h | protection from H2O2 cell death, % at 20 µM | actives 0.63% (n = 360,000);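 active = compounds giving at least 50% protection of heart cells from peroxide-induced death in the single-dose screen, raw or plate-pattern-corrected value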
aDG glyco up – increases alpha dystroglycan glycosylation; Pro5-aDG cells, alpha-DG glycosylation AlphaScreen (IIH6); 0% Pro5, 100% B10-LARGE cell signal; activation, % at 10 µM; actives 0.22% (n = 360,000);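 active = activation of at least 8% versus controls, or a plate z-score of at least 8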;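 note: Pro5 are CHO cells carrying HIG-tagged alpha-DG that lacks glycosylation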
SUMO Mot1 rescue – inhibitors of SUMOylation pathway: yeast Mot1-301 growth rescue | growth rescue, % at 18.8 µM | actives 1% (n = 320,000) | S. cerevisiae Mot1-301 growth rescue, ATP luminescence, 38.5C; percent above DMSO median, 100 means doubled | AID 2716;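 active = every valid replicate shows activation above 250% relative to neutral control wells; inactive = the rest, any valid replicate at or below 250%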
FAS-TE inh – inhibitors of human fatty acid synthase thioesterase domain; actives 0.67% (n = 360,000); inhibition, % at 15 µM; recombinant FAS-TE, OMFH fluorogenic substrate, fluorescence endpoint; AID 602261; P49327;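 active = compounds whose normalised, plate-corrected inhibition of enzyme fluorescence in the single-dose primary screen is 50% or more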
MPTP block – inhibitors of mitochondrial permeability transition pore. actives 1.4% (n = 360,000). inhibition, % at 10 µM. isolated mouse mitochondria, Ca2+ swelling absorbance, 30 min;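 active = inhibition of 50% or more, scaled per plate between neutral and stimulator controls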
FAS-TE inh conf – FAS thioesterase (human) inhibition, confirmation | AID 624325 | shares compounds with FAS-TE inh | inhibition, % at 15 µM | actives 45% (n = 2,300) | recombinant FAS-TE, OMFH fluorogenic substrate, fluorescence;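 active = compounds inhibiting the enzyme by at least 50% at 15 µM in any one of the replicates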
Numbers stand for hits; - = inactive; . = not tested or not shown.

SMILES	CR mimetic SO	H9c2 protect	aDG glyco up	SUMO Mot1 rescue	FAS-TE inh	MPTP block	FAS-TE inh conf
CSc1ccccc1C(=O)NC1CCCN(c2ccc(C(F)(F)F)cn2)C1 (stereo not given)	-	-	-	-	-	-	.
CCOCCCN(C(=O)c1snc(C(N)=O)c1N)C(C(=O)NC1CCCC1)c1ccc(O)cc1 (stereo not given)	-	-	-	-	-	-	.
COc1ccc(Cl)cc1-c1cc(C(=O)NCc2cccc(Cl)c2)[nH]n1	.	-	-	.	51	-	51
O=C(Cc1ccc(NC(=O)C2CCN(C(=O)C3CCC3)CC2)cc1)Nc1ccc(C(=O)N2CCOCC2)cc1	.	-	-	.	-	-	.
CC(=O)O[C@@H]1C[C@H]2C(C)(C)C(=O)C=C[C@]2(C)[C@H]2CC[C@@]3(C)[C@H](c4ccoc4)OC(=O)[C@H]4O[C@]43[C@@]21C	-	-	-	-	50.8	-	-
CC(C)c1ccc(CCNC(=O)c2ccc([N+](=O)[O-])cc2)cc1	-	-	-	-	66.5	-	73.0
Cc1c(C(=O)N2CCN(CC(=O)Nc3ccccc3Cl)CC2)oc2ccc(Br)cc12	-	-	-	-	-	-	.
CS(=O)(=O)c1ccc(NC(=O)c2ccccc2-n2cnnn2)cc1	-	-	-	-	-	-	.
O=C(Nc1ccc(Cl)cc1)C1Cc2c(-c3ccccc3)ccnc2O1 (stereo not given)	.	-	-	.	-	-	.
CC(C)Cn1c(SCC(=O)N(C)c2c(N)n(Cc3ccccc3)c(=O)[nH]c2=O)nc2ccccc21	-	-	-	-	-	-	.
COC(=O)[C@@]12CCCCN1[C@H](c1ccc(-c3ccc4c(c3)OCO4)cc1)[C@H]1C(=O)N(C)C(=O)[C@H]12	-	-	-	-	79.2	-	-
CC(=O)N1N=C(c2cccc([N+](=O)[O-])c2)OC1c1cccc(Br)c1 (stereo not given)	-	-	-	-	53.9	-	60.1
CCC(=O)Nc1nnc(SCc2ccccc2F)s1	-	-	-	-	-	-	.
COc1ccc(N=C2SCC(=O)N2CCc2ccc(OC)c(OC)c2)cc1	-	-	-	-	-	-	.
CC(=O)C1=C(C)Nc2ncnn2C1c1ccc(Br)cc1 (stereo not given)	-	-	-	-	-	-	.
CCc1cc(=O)oc2cc(C)cc(OCC(=O)NCC3CCC(C(=O)O)CC3)c12 (stereo not given)	-	-	-	-	-	-	.
O=C(N/N=C/c1coc2ccc(Cl)cc2c1=O)c1cc(O)cc(O)c1	-	-	-	-	67	-	-
COc1cc2c(c(OC)c1OC)-c1ccc(SC)c(=O)cc1C(NC=O)CC2 (stereo not given)	.	-	-	.	-	-	.
O=C(CSc1ncnc2c1nnn2Cc1ccccc1)NC1CCCCC1	-	-	-	-	58	-	49
C[n+]1c(-c2ccccc2)cc2c(=Cc3ccccc3)c3ccccc3n21	.	-	-	.	-	-	.
O=C(NNc1nc(-c2ccccc2)c2cc(Br)ccc2n1)c1ccc(S(=O)(=O)N2CCCCC2)cc1	-	-	-	-	73.8	-	-
COc1ccc(Cl)cc1-c1cc(C(=O)NCc2cc(C(F)(F)F)cc(C(F)(F)F)c2)[nH]n1	.	-	-	.	-	-	.
Cc1cc(C(C)(C)C)cc(C)c1COC(=O)CN1C(=O)NC2(CCCC2)C1=O	-	-	-	-	52.3	-	55.6
CCn1c(SCC(=O)Nc2oc(-c3ccccc3)c(-c3ccccc3)c2C#N)nnc1-c1cc(OC)cc(OC)c1	-	-	-	.	53.9	-	-
COc1ccc(N2CCN(S(=O)(=O)CCNC(=O)COc3ccc(Cl)cc3)CC2)cc1	-	-	-	-	-	-	.
SMILES	CR mimetic SO	H9c2 protect	aDG glyco up	SUMO Mot1 rescue	FAS-TE inh	MPTP block	FAS-TE inh conf
O=C1OC(N2C(=O)CC[C@H]2C(=O)Nc2cccc(F)c2)c2ccccc21 (stereo not given in full)	-	-	-	-	-	-	.
CC(=O)N(c1ccc2oc(=O)sc2c1)S(=O)(=O)c1ccccc1	-	-	-	-	-	-	.
CCN(CC)C(=O)c1cccc(C)c1	-	-	-	-	-	-	.
Cn1c(=O)c2cc3c(nc2n(C)c1=O)CC(c1ccccc1)CC3=O (stereo not given)	-	-	-	-	59.6	-	50.7
Cc1ccc(S(=O)(=O)NC(=O)C2(C)CCN2C(=O)Cc2ccc(C(C)(C)C)cc2)nc1 (stereo not given)	.	-	-	.	-	-	.
CN1CCc2c(sc(NC(=O)c3ccc(S(=O)(=O)N4CCOCC4)cc3)c2C(N)=O)C1	-	-	-	-	-	-	.
COc1ccccc1N=Nc1nc(-c2ccccc2)c(-c2ccccc2)[nH]1	-	-	-	-	-	-	.
Cn1cc([N+](=O)[O-])c(C(=O)Nc2ccc(C3CCCCC3)cc2)n1	-	-	-	-	52	-	-
O=C(Nc1nccs1)c1ccc2ccccc2n1	-	-	-	-	-	-	.
Cc1c([N+](=O)[O-])cc(C(=O)Nc2ccc(Cc3ccncc3)cc2)cc1[N+](=O)[O-]	-	-	-	-	63	-	51
COc1ccc([C@@H]2[C@@H]3C(=O)N(C(C)(C)C)C(=O)[C@@H]3[C@]3(Cc4ccc(Cl)cc4)C(=O)N(c4cccc(Br)c4)C(=O)N23)cc1	-	-	-	-	95.4	-	-
Cc1ccc(NC(=O)CN(C)C(=O)Cc2c[nH]c3ccccc23)cc1	-	-	-	-	-	-	.
O=C(NCc1ccccc1)C(c1ccccc1F)n1c(=O)c(-c2ccco2)nc2ccccc21 (stereo not given)	.	.	-	.	.	-	.
CCOC(=O)C1CCN(C(=O)CCC2CCCC2)CC1	-	-	-	-	-	-	.
N#CCCSc1nc(N2CCOCC2)c2c(c1C#N)CCCC2	-	-	-	-	55.1	-	62.1
O=c1oc(-c2ccccc2Br)nc2ccccc12	-	-	-	-	61	-	53
CCN(CC)S(=O)(=O)c1ccc(N2CCc3ccccc3C2)nc1	-	-	-	-	63.9	-	63.2
CN1c2ccccc2C(C)(C)C12CC(c1cccc(S(=O)(=O)N3CCCC3)c1)=NO2 (stereo not given)	-	-	-	-	74	-	-
COc1ccc(F)cc1-c1cc(C(=O)NCc2ccc(C(F)(F)F)cc2)[nH]n1	.	-	-	.	53	-	-
O=C1N[C@@H](Cc2ccccc2)C(=O)N2[C@H]1C[C@]1([C@]34C[C@H]5C(=O)N[C@@H](Cc6ccccc6)C(=O)N5[C@H]3N(S(=O)(=O)c3ccccc3)c3ccccc34)c3ccccc3N(S(=O)(=O)c3ccccc3)[C@H]21	-	-	-	-	77	-	-

Source: PubChem
